From PubChem BioAssay AID588335 (The Scripps Research Institute Molecular Screening Center, 2011) come the findings set out here.

Hit rate of the full screen: of about 360,000 compounds, about 4,500 (1.2%) were called active. The sample holds actives, similar compounds and a random draw of the others, so the mix is not that of the screen. Cut-off read from the data, not from the text of the source: active = inhibition above about 30%; inactive = the rest.

The test can be described thus: inhibition of GDH and TPI enzymes – biochemical, absorbance, full deck, artefact control for M. tuberculosis FBA inhibitor project, primary screen (AID 588335).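 Note: 0% = DMSO wells and 100% = wells lacking the enzyme.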 The note with it: GDH-TPI coupled enzyme counterscreen, NADH absorbance; at 4.8 µM; active compounds read high. In general terms: A counterscreen serves to expose hits that act by an unwanted route or on another target.
In general, inhibition refers to the drop in the measured response relative to a control, in per cent. For `C=CCSC(CC)(CC)C(N)=O`, the inhibition was 3.59% (inactive).
Then `CCOC(=O)c1c(C2CC2)csc1NC(=O)CSCc1c(C)noc1C`, with 1.16% (inactive); and `O=C(N/N=C/c1ccc(Br)o1)c1cncc(Br)c1`, with 33.6% (active); and `Cc1ccc(Cc2nnc(SCC(=O)Nc3ccc(C)cc3C)[nH]c2=O)cc1`, with 4.83% (inactive).
Next, `COc1cccc(NC(=O)COC(=O)/C=C/c2ccco2)c1`: 6.67% (inactive).
As for `O=C1C2CCCN2C(=O)N1CCCCN1CCN(c2cccc(C(F)(F)F)c2)CC1` (stereo not drawn), the inhibition was 15.7% (inactive).
Next, `CC(NC(=O)c1ccc(Cl)cc1)C(=O)N1CCCCC1` (stereo not drawn): 8.65% (inactive).
Then `CC(=O)c1ccc(N2CCN(C(=O)CCNC(=O)Cn3ccc4ccccc4c3=O)CC2)cc1`, with 34.2% (active).
Next, `COc1ccc(CCNC(=O)COC(=O)c2ccc[nH]c2=O)cc1`: 7.19% (inactive).
Take `CC1(C)CC(=O)C(C2c3ccccc3S(=O)(=O)c3ccccc32)C(=O)C1`: the inhibition was 3.51% (inactive).
Take `Cc1ccc(OCC(=O)NCCCNC(=O)c2cccnc2)cc1C`: the inhibition is -5.28% (inactive).
Next, `CSc1ccccc1NC(=O)CN(C)CC(=O)Nc1cccc(Br)c1`: -2.5% (inactive); `COc1ccc2oc(C(=O)OCC(=O)N(CC(C)C)c3c(N)n(Cc4ccccc4)c(=O)[nH]c3=O)c(C)c2c1`: -3.6% (inactive); `Cn1c(Cn2nnc3ccccc32)nnc1SCC(=O)c1ccccc1F`: -1.22% (inactive).
Next, `O=C(CN1CCOCC1)N1CCCc2c1c(=O)oc1ccc(OCc3ccccc3)cc21`: 31.5% (active).
Regarding `Cc1c(C)c2c(OCC(=O)N[C@@H](C(=O)O)c3ccccc3)cc3c(c2oc1=O)CCC(C)(C)O3`, the inhibition was 35.3% (active).
Next, `CC(=O)Nc1cccc(C(=O)OCN2C(=O)c3ccccc3C2=O)c1`: -2.41% (inactive); `COc1ccc(N(CC(=O)N/N=C/c2cccs2)S(=O)(=O)c2ccc(OC)c(OC)c2)cc1`: 7.97% (inactive).
Next, `Cc1nnsc1C(=O)N/N=C/c1cccc(C(F)(F)F)c1`: 5.54% (inactive); `Cc1ccccc1-n1c(C)cc(/C=C2\NC(=O)NC2=O)c1C`: 32.7% (active).
Then `O=C(CNc1cccc(S(=O)(=O)N2CCCCC2)c1)Nc1ccccc1F`, with 5.6% (inactive); and `O=c1c(Cl)c(NCc2ccc(F)cc2Cl)cnn1C12CC3CC(CC(C3)C1)C2`, with -9.45% (inactive).
As to `Cc1cc(/C=C2/SC(=O)N(CC(=O)N3CCCC3)C2=O)ccc1N1CCOCC1`, the inhibition was 1.85% (inactive).
`O=C(O)c1ccc(COCC(F)(F)F)cc1`: the inhibition is 6.06% (inactive).
Next, `COc1cc(C=NC2CCCCC2)ccc1O`: 32.4% (active); `O=C1CC(c2ccccc2)C(=O)N2C(=O)CC(c3ccccc3)C(=O)N12` (stereo not drawn): 1.76% (inactive); `CCOC(=O)N1CCN(C(=O)Cn2cnc3ccccc3c2=O)CC1`: 2.24% (inactive).
Next, `O=C(COC(=O)COc1cc(Cl)c(Cl)cc1Cl)NC1CC1`: 7.02% (inactive).
Turning to `CCOc1ccc(NC(=O)CSc2nc3ccccc3c(=O)n2Cc2cccs2)cc1`, the inhibition is 6.55% (inactive).
Then `COc1cccc(C(=O)NC(=O)Nc2nc(C)cc(C(F)(F)F)n2)c1`, with -10% (inactive).
Next, `Cc1nnc(SCc2cccc(Cl)c2)n(N)c1=O`: -5.68% (inactive).
Next, `COc1ccc(S(=O)(=O)NC(C)C(=O)NCc2ccncc2)cc1Cl` (stereo not drawn): -4.46% (inactive); `CCOc1ccc2ccccc2c1/C=N/NC(=O)c1c(C)cc(C)[nH]c1=O`: 11.8% (inactive); `COc1ccc(CNC(=O)c2ccc(Br)s2)cc1OC`: -1.03% (inactive).
With `Cc1c(C(=O)NC2CCCCC2)oc2ccccc12`, the inhibition was 5.98% (inactive).
Next, `Cc1c(C(=O)NCCN2C(=O)S/C(=C\c3cccs3)C2=O)cccc1[N+](=O)[O-]`: 39.5% (active).
Then `CN(C)c1ccc(NC(=O)CN2C3CCCC2CC(NC(=O)c2ccccc2)C3)cc1` (stereo not drawn), with -4.43% (inactive); and `CCOC(=O)c1c(C)[nH]c(C)c1C(=O)CSc1nc(N)cc(N)n1`, with 5.66% (inactive); and `Cc1c(/C=N/N2C(=O)C3C4C=CC(C4)C3C2=O)c2ccccc2n1C` (stereo not drawn), with 21.5% (inactive).
Take `CCc1nn(CC(=O)N2CCN(c3cc(C)ccc3C)CC2)c(=O)c2cc3occc3n12`: the inhibition was 3.06% (inactive).
Then `CC1CCC2(CC1)NC(=O)N(Cc1nnc(-c3cccs3)o1)C2=O` (stereo not drawn), with -10.1% (inactive); and `O=C1CN(C(=O)CN2C(=O)NC3(CCCCC3)C2=O)c2ccccc2N1`, with 7.32% (inactive).
Then `CCn1c(=O)c2cc(C(=O)Nc3cccc(C(C)=O)c3)sc2c2ccccc21`, with -0.68% (inactive); and `O=C(OCC(=O)N1CCCCCC1)c1cnc(Cl)c(Cl)c1`, with -4.78% (inactive).
Next, `CCc1nnc(NC(=O)[C@@H](NC(=O)c2cccc(C)c2)C(C)C)s1`: -6.25% (inactive); `Clc1cccc(-c2nc3nc4ccccc4nc3n2Cc2ccco2)c1`: 33.2% (active).
`Cc1cc[n+](-c2[nH]c(=O)sc2/C=N/NC(=O)c2ccccc2[O-])cc1C`: the inhibition is 30.5% (inactive).
Next, `CCOC(=O)N/N=C/c1cn(Cc2ccccc2Cl)c2ccccc12`: 17% (inactive).
Next, `O=C1/C(=C\c2ccc3c(c2)OCO3)N2CCC1CC2`: 33.3% (active); `CCc1cc(=O)oc2c(C)c(OCC(=O)N3CC[C@@]4(O)CCCC[C@H]4C3)ccc12`: 7.84% (inactive).
Next, `Cc1noc(COc2ccccc2OCc2onc(C)c2Cl)c1Cl`: -5.03% (inactive); `O=c1cccc(-c2ccc(Br)cc2)o1`: 17.6% (inactive).
With `Cc1ccc2nc(Nc3ncc4c(n3)CC(C)(C)CC4=O)nc(C)c2c1`, the inhibition is 1.22% (inactive).
Consider `CN1CCN(CCNC(=O)Nc2ccccc2[N+](=O)[O-])CC1`, for which the inhibition was 1.97% (inactive).
For the compound `Cc1cc(=O)[nH]c(N/N=C/c2ccc3c(c2)OCCO3)n1`, the inhibition is 46.9% (active).
Then `CN(C)c1ccc(/C=N/NC(=O)C(O)c2ccc(Br)cc2)cc1` (stereo not drawn), with 30.4% (inactive).
Consider `COc1ccc2c3c(c(=O)oc2c1OCC(=O)C(C)(C)C)CCCC3`, for which the inhibition is -0.64% (inactive).
Consider `CCOC(=O)c1cccnc1NC(=O)c1ccncc1`, for which the inhibition is -7.37% (inactive).
Then `Cc1cc(NC(=O)CN2C(=O)NC(C)(CCc3ccccc3)C2=O)no1` (stereo not drawn), with -0.61% (inactive).
As to `O=C(CCN1C(=O)c2ccccc2C1=O)NCCCn1ccnc1`, the inhibition is -1.58% (inactive).
With `Cc1c(N=Nc2ccc(N(C)C)cc2)c(=O)n(-c2ccccc2)n1C`, the inhibition is 7.74% (inactive).
Next, `COc1ccc(O)c(/C=N/N=C/c2cccc([N+](=O)[O-])c2)c1`: -12.3% (inactive); `CC(=O)Nc1ccc(S(=O)(=O)Nc2nc3n(n2)C(c2ccccc2)CC(=O)N3)cc1` (stereo not drawn): 0.72% (inactive).
Then `COc1cc(/C=N/Nc2nn3cnnc3c3ccccc23)cc(OC)c1OC`, with 43.1% (active).
Then `O=C(CSc1ccccn1)Nc1nc2c(ccc3ccccc32)s1`, with 13.6% (inactive); and `Cc1cc(=O)oc2c3c(cc(OCC(=O)NCC(O)c4ccccc4)c12)OC(C)(C)CC3` (stereo not drawn), with 15.3% (inactive); and `Cc1ccc(C(=O)Nc2ccn(C)n2)cc1`, with -9.27% (inactive).
As to `CC(=O)c1sc(NC(=O)c2ccc(C)cc2)nc1C`, the inhibition is 31.3% (active).
Next, `CCC1CCCCN1S(=O)(=O)Cc1ccccc1Cl` (stereo not drawn): 0.61% (inactive); `Cn1c(SCC(=O)Nc2ccc(N3CCOCC3)cc2)nnc1C(F)(F)F`: 2.16% (inactive).
Then `Cn1c(=O)c2c(nc(N3CCCCCC3)n2CC(O)COc2ccc(Cl)cc2)n(C)c1=O` (stereo not drawn), with 3.88% (inactive); and `O=C(NCc1cccs1)c1ccc2c(c1)ncn2C1CCCC1`, with -1.75% (inactive); and `CCC(=O)c1ccc(OC(=O)/C=C/c2cc(OC)c(OC)c(OC)c2)cc1`, with 14.9% (inactive).
Next, `O=C(NCc1ccccc1)C(c1ccccc1)N(C(=O)c1csnn1)c1ccc(F)cc1` (stereo not drawn): -1.56% (inactive); `Cc1ccc(C(=O)NNC(=O)c2cc3cc4ccccc4nc3s2)cc1`: 10.2% (inactive); `CCOC(=O)c1ccc(S(=O)(=O)N(CCO)Cc2cc3cc(OC)c(OC)cc3[nH]c2=O)cc1`: 20.5% (inactive).
Regarding `Cc1noc(NS(=O)(=O)c2ccc(NC(=O)C34CCC(CC3)C4)cc2)c1C`, the inhibition was -6.12% (inactive).
Next, `COc1ccc2c(c1)c(C(=O)N/N=C/c1cccs1)c(C)n2C`: 38.7% (active).
Next, `COc1ccccc1CN1CCN(C(=O)Cc2ccccc2)CC1`: 6.8% (inactive); `CNC(=O)c1csc(Cc2c(Cl)sc3ccc(Cl)cc23)n1`: -5.66% (inactive).
Next, `CCN(/N=C/c1ccc(N(C)C)cc1)c1nc2ccccc2[nH]1`: 31.3% (active).
For `C/C(=N/NC(=S)Nc1ccccc1)c1ccc2c(c1)OCO2`, the inhibition is 12.9% (inactive).
Turning to `CCO[C@@H]1OC(C(N)=O)=C[C@H](c2ccc(Br)cc2)[C@H]1CCCO`, the inhibition was -4.48% (inactive).
Next, `COc1cc2nc(CN(C)Cc3ccc(F)cc3)[nH]c(=O)c2cc1OC`: -3.88% (inactive); `COc1ccc(NC(=O)C2=CC(c3ccc(OC)c(OC)c3)=NS(=O)(=O)N2C)cc1`: 32.7% (active).
Then `Cc1c(C(=O)OC(C)C)sc(NC(=O)c2cccnc2)c1C#N`, with 20.9% (inactive).
Then `CCOc1ccc2[nH]c(C(=O)N/N=C/c3cccc(OC)c3OC)cc2c1`, with 42.1% (active); and `CCN(CC)CCCNC(=S)N(CCO)Cc1cc2cc3c(cc2[nH]c1=O)OCO3`, with 10.3% (inactive).
Consider `COc1cc(C(=O)NN(CCC#N)C2=NS(=O)(=O)c3ccccc32)cc(OC)c1OC`, for which the inhibition is 4.46% (inactive).
Then `O=C(NNS(=O)(=O)c1ccccc1C(F)(F)F)c1cc2ncc(C(F)(F)F)cc2s1`, with 12.3% (inactive).
Next, `O=C(C[C@H]1C[C@H]2c3cc(NS(=O)(=O)c4ccc(F)cc4)ccc3O[C@H]2[C@H](CO)O1)NCc1cc(F)ccc1F`: -2.37% (inactive); `Cc1c(C)c2c(OCC(=O)NCCCO)cc3c(c2oc1=O)CCC(C)(C)O3`: 15% (inactive); `CN(C)CCn1c(=S)[nH]c2ccc(Cl)cc2c1=O`: 32.9% (active).
